# Values without a mark were called inactive. Records with an inconclusive call do not appear. A call without a number means that no potency is given here. Active and inactive are the calls of the source. Unless noted, calls come from the whole dose curve; as a rule, active = well fitted curve in the direction sought with a large enough effect; inconclusive = small, poorly fitted or top-dose-only effect, or another doubt; inactive = no such curve, though single readings can be large; an effect the other way counts as inactive or inconclusive.
# What was measured:
# [1] = molecular target: Beta-2 adrenergic receptor (Homo sapiens) (UniProt P07550); test: qHTS validation assay of beta-arrestin-biased ligands of beta2-adrenergic receptor (AID 485366)
# Method in brief: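 Screening used a titration range of up to 46 microM in a beta-arrestin recruitment Tango luciferase assay. Cells in 1% FBS medium were treated 18 hr at 37 degrees C, and luminescence was normalized to %Activity.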
# [2] = molecular target: ATP-dependent 6-phosphofructokinase (Trypanosoma brucei brucei) (UniProt O15648); test: qHTS Validation Assay to Find Inhibitors of T. brucei phosphofructokinase (AID 485368)
# Method in brief: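 PFK-generated ADP was measured after 45 min at room temperature using ADP-Glo. The reaction contained 0.5 mM F6P and 0.1 mM ATP.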
# [3] = Quantitative high throughput screen for delayed death inhibitors of the malarial parasite plastid, 96 hour incubation (AID 488745); note: nearly all actives have a fitted effect of over 70% in size; note: potency is the fitted concentration of half-maximal effect
# Method in brief: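 Luciferase-expressing P. falciparum, infected RBCs 2% Hct/0.1% parasitemia (final); 96 h cpd exposure, 37 C, 5% CO2; RPMI 1640 + 0.5% Albumax, bicarbonate, gentamycin. Readout: luminescence loss = growth inhibition.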
# [4] = Quantitative high throughput screen for delayed death inhibitors of the malarial parasite plastid, 48 hour incubation (AID 488752); note: nearly all actives have a fitted effect of over 65% in size; note: potency is the fitted concentration of half-maximal effect
# Method in brief: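 Luciferase-expressing P. falciparum in RBCs, 2% Hct, 0.1% parasitemia final; RPMI 1640 + 0.5% Albumax; 48 h, 37 C, 5% CO2; luminescence readout, signal drop = growth inhibition.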
# [5] = molecular target: Thioredoxin reductase 1, cytoplasmic (Rattus norvegicus) (UniProt O89049); test: qHTS Assay for Substrates of Mammalian Selenoprotein Thioredoxin Reductase 1 (TrxR1) (AID 488772);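 note: series mostly up to about 57 µM; a drop in NADPH fluorescence below the no-compound background marks a TrxR1 substrate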
# Method in brief: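 In this dual-purpose format, potential substrates are identified from the first fluorescence read after selenite addition, not from the 8-minute delta. Rat enzyme is preincubated with NADPH and then with compound at ~22 deg C.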
# [6] = molecular target: Thioredoxin reductase 1, cytoplasmic (Rattus norvegicus) (UniProt O89049); test: qHTS Assay for Inhibitors of Mammalian Selenoprotein Thioredoxin Reductase 1 (TrxR1) (AID 488773); details: Potency: inhibition;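 note: drop in NADPH fluorescence over an 8 min run after selenite addition; series mostly up to about 57 µM; nearly all actives have a fitted effect of over 40% in size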
# Method in brief: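 Inhibition is scored from the loss of NADPH fluorescence between first and last reads of an 8-min kinetic run. Selenite (400 uM) was the substrate, added after 15 min compound preincubation at room temperature.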
# [7] = molecular target: Flap endonuclease 1 (Homo sapiens) (UniProt P39748); test: qHTS Validation Assay for the Inhibitors of Human Flap endonuclease 1 (FEN1) (AID 488816)
# Method in brief: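 Steps: add FEN1 (10 nM reagent) or buffer only; pin compounds; hold 15 min at room temperature; start with substrate, 50 nM final; read at 0 and 15 min; correct, normalize and fit a four-parameter Hill curve.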
# [8] = molecular target: M-phase phosphoprotein 8 (Homo sapiens) (UniProt Q99549); test: qHTS Validation Assay for Inhibitors for MPP8 Chromodomain Interactions with Methylated Histone Tails (AID 488949);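 note: AlphaScreen signal from MPP8 chromodomain bound to biotinylated H3K9me3 peptide; top concentration of the series differs between compounds; nearly all actives have a fitted effect of over 55% in size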
# Method in brief: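 AlphaScreen proximity signal from streptavidin donor and Ni-chelate acceptor beads (10 ug/mL each) reported binding of MPP8 to trimethyl-K9 H3(1-18) peptide, both at 50 nM. The complex formed 30 min before a 30 min compound exposure at room temperature, in PBS pH 7.4.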
# [9] = molecular target: Chromobox protein homolog 1 (Homo sapiens) (UniProt P83916); test: qHTS Validation Assay for Inhibitors of HP1-beta Chromodomain Interactions with Methylated Histone Tails (AID 488953);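 note: loss of AlphaScreen luminescence from HP1-beta binding biotinylated H3K9me3 peptide; series mostly up to about 110 µM; nearly all actives have a fitted effect of over 50% in size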
# Method in brief: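 AlphaScreen proximity readout: streptavidin donor and Ni-chelate acceptor beads, 10 ug/mL final, 30 min dark, RT. Complex of 50 nM HP1-beta and 50 nM b-H3(1-18)K9me3 formed 30 min, then compound-treated 30 min; PBS pH 7.4/0.01% Tween-20.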
# [10] = molecular target: Transient receptor potential cation channel subfamily V member 1 (Homo sapiens) (UniProt Q8NER1); test: HTS Assay for Compounds that Act as Enhancers of the Vanilloid Receptor 1 (AID 488979)
# Method in brief: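 TRPV1-expressing cells loaded with Fluo-8 calcium dye; compounds added and calcium influx read kinetically for 3 min (agonist phase), then capsaicin at EC20 added and read 2 min more for enhancement. Fluorescence ex 480/em 520 nm.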
# [11] = molecular target: D(1A) dopamine receptor (Homo sapiens) (UniProt P21728); test: HTS Assay for Allosteric Agonists of the Human D1 Dopamine Receptor: Primary Screen for Agonists (AID 488981)
# Method in brief: (§1)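 Tetracycline-induced HEK293 T-REx cells force-coupled to calcium signalling were incubated overnight at 30 C and dye-loaded at room temperature. Calcium flux over 180 s after compound addition flagged agonists; a further 180 s read after EC20 dopamine flagged potentiators.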
# [12] = molecular target: D(1A) dopamine receptor (Homo sapiens) (UniProt P21728); test: HTS Assay for Allosteric Agonists of the Human D1 Dopamine Receptor: Primary Screen for Potentiators (AID 488982)
# Method in brief: as §1
# [13] = molecular target: D(1A) dopamine receptor (Homo sapiens) (UniProt P21728); test: HTS Assay for Allosteric Agonists of the Human D1 Dopamine Receptor: Primary Screen for Antagonists (AID 488983);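 note: calcium flux response to an EC80 dopamine challenge measured with no-wash dye; nearly all actives have a fitted effect of over 65% in size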; note: potency is the fitted concentration of half-maximal effect
# Method in brief: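 Calcium flux readout, no-wash dye, inducible HEK293 T-REx D1 line (force-coupled). Compound added after 10 s baseline, 180 s kinetic read; then dopamine at EC80, further 180 s read.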
# [14] = molecular target: ATPase family AAA domain-containing protein 5 (Homo sapiens) (UniProt Q96QE3); test: Validation screen for small molecules that inhibit ELG1-dependent DNA repair in human embryonic kidney (HEK293T) cells expressing luciferase-tagged ELG1 (AID 493107);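 note: cells co-treated with the DNA-damaging agent 5-fluorouridine alongside compound; series mostly up to about 46 µM; inhibitors lower the ELG1-luciferase luminescence signal; nearly all actives have a fitted effect of over 70% in size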
# Method in brief: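 ELG1-luciferase HEK293T reporter; 5-fluorouridine + compound/DMSO, 16 hr, 37 °C, 5% CO2; ONE-Glo 30 min RT; luminescence read, qHTS format.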
# [15] = molecular target: Thyrotropin receptor (Homo sapiens) (UniProt P16473); test: qHTS Assay for Antagonists of the Thyroid Stimulating Hormone Receptor (AID 488980); note: series mostly up to about 58 µM
# Method in brief: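 Inhibition of cAMP raised by EC80 TSH (4 nM final) was read by HTRF, with lysate cAMP competing against cAMP-d2 for cryptate antibody after 30 min at room temperature. The cells were transfected HEK293 held in phosphodiesterase inhibitor RO 20-1724 at 70 uM.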
# [16] = Validation screen for small molecules that induce genotoxicity in human embryonic kidney (HEK293T) cells expressing luciferase-tagged ELG1 (AID 493106)
# Method in brief: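 qHTS format; 2,000 HEK293T ELG1-luc cells/well; 23 nL compound via pin tool; 16 hr, 37 °C/5% CO2; ONE-Glo, 30 min RT; luminescence read.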
# [17] = molecular target: Thyrotropin-releasing hormone receptor (Homo sapiens) (UniProt P34981); test: qHTS for Small Molecule Agonists and Allosteric Enhancers of Human TRH Receptor: Validation Screen for Agonists (AID 493127;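 active = calcium activation more than 3 SD above the typical response in the agonist read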;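 note: intracellular calcium rise by fluo-8 fluorescence before TRH EC20 addition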); details: TRH receptor agonist cell assay; at 2 µM; hits give high values
# Method in brief: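 Read-out: intracellular calcium release measured kinetically by FDSS (fluo-8, ex 480/em 530 nm), 1 reading/s after a 10-cycle baseline. TRHR cells, 2000/well, cultured 18 h at 33.5C, dye-loaded at room temp. Compound-evoked positive calcium signal flags agonists.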
# [18] = molecular target: Methanococcus maripaludis chaperonin (MmCpn) (UniProt Q6LX38); test: High-Throughput Screening for Modulators of Cytosolic Chaperonin Activity: MmCpn Primary Screen (AID 488978);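 note: 50 nM MmCpn enzyme hydrolysing 30 µM ATP at 37 °C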
# Method in brief: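 ATPase activity of 50 nM MmCpn was assayed with 30 uM ATP, 10 minutes at 37C, after a 5 min compound preincubation at room temperature. ADP production was read as HTRF emission at 590 and 665 nm.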
# Chain of Thyrotropin-releasing hormone receptor (Homo sapiens) (P34981 whole entry, looked up): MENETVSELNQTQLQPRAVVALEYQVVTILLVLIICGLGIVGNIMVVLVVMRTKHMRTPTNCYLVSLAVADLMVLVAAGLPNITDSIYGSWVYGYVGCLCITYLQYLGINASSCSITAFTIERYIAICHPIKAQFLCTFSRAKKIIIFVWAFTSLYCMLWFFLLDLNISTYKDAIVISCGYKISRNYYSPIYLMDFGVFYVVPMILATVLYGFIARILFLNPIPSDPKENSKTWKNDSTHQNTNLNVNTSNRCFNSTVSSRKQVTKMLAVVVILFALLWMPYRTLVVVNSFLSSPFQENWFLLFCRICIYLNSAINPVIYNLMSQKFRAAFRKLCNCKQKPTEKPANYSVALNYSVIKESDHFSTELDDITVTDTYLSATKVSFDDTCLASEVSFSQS
# Chain of Flap endonuclease 1 (Homo sapiens) (P39748 whole entry, looked up): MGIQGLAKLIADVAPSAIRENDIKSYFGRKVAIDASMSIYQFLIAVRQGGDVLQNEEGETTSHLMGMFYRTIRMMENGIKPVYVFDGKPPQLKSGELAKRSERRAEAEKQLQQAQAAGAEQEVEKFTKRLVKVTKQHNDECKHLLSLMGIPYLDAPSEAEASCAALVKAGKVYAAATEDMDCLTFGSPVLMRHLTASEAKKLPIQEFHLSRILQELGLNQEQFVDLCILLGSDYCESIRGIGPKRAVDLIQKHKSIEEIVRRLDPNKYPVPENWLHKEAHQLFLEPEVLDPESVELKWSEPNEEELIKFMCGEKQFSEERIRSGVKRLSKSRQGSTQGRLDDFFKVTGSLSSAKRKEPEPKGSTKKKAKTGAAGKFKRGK
# Chain of Beta-2 adrenergic receptor (Homo sapiens) (P07550 whole entry, looked up): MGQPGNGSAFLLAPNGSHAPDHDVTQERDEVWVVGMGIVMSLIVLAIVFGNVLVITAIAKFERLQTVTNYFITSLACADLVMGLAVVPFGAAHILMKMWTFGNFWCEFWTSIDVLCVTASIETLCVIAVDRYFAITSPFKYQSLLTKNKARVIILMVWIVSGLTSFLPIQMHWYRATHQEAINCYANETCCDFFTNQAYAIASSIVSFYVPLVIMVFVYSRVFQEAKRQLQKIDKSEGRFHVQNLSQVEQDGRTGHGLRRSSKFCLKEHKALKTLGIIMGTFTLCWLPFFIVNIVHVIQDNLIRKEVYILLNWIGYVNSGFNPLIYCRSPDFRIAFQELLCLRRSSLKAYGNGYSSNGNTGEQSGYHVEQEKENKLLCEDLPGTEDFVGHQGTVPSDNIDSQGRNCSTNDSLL
# Chain of M-phase phosphoprotein 8 (Homo sapiens) (Q99549 whole entry, looked up): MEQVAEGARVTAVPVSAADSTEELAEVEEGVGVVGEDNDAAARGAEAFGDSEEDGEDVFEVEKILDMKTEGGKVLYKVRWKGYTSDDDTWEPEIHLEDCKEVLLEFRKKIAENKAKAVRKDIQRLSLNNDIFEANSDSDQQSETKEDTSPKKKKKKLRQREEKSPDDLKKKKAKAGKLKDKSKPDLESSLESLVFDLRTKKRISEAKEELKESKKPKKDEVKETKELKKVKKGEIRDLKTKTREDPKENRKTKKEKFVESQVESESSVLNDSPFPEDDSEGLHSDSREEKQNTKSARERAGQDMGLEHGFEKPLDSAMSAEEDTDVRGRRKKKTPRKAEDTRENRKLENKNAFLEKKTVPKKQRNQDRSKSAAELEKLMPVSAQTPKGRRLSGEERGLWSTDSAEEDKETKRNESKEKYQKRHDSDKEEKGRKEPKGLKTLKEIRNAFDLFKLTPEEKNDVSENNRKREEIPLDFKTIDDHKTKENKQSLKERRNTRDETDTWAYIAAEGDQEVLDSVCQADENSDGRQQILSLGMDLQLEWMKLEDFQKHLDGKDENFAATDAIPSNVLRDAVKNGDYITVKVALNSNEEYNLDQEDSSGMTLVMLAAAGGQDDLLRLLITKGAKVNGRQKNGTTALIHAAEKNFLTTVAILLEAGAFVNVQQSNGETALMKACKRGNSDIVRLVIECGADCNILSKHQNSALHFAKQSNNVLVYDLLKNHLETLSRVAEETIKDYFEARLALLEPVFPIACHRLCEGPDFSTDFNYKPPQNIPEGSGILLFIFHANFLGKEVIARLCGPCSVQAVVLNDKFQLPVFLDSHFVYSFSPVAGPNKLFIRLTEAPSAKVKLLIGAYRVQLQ
# Chain of Methanococcus maripaludis chaperonin (MmCpn) (Q6LX38 1-543): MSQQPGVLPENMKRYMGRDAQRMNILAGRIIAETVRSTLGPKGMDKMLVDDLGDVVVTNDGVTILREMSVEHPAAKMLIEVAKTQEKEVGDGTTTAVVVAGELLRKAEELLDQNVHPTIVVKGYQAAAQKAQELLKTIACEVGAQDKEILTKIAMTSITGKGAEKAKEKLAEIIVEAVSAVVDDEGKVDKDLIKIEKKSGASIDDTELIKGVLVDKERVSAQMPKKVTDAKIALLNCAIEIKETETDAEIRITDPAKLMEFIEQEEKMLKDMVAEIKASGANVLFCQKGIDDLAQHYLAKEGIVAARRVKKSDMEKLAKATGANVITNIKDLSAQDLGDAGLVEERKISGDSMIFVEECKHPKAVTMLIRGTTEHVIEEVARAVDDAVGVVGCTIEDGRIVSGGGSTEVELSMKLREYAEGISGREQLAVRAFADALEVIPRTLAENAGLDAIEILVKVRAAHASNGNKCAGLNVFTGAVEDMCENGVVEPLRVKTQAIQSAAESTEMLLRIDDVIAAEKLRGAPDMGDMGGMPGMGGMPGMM
# Chain of Transient receptor potential cation channel subfamily V member 1 (Homo sapiens) (Q8NER1 whole entry, looked up): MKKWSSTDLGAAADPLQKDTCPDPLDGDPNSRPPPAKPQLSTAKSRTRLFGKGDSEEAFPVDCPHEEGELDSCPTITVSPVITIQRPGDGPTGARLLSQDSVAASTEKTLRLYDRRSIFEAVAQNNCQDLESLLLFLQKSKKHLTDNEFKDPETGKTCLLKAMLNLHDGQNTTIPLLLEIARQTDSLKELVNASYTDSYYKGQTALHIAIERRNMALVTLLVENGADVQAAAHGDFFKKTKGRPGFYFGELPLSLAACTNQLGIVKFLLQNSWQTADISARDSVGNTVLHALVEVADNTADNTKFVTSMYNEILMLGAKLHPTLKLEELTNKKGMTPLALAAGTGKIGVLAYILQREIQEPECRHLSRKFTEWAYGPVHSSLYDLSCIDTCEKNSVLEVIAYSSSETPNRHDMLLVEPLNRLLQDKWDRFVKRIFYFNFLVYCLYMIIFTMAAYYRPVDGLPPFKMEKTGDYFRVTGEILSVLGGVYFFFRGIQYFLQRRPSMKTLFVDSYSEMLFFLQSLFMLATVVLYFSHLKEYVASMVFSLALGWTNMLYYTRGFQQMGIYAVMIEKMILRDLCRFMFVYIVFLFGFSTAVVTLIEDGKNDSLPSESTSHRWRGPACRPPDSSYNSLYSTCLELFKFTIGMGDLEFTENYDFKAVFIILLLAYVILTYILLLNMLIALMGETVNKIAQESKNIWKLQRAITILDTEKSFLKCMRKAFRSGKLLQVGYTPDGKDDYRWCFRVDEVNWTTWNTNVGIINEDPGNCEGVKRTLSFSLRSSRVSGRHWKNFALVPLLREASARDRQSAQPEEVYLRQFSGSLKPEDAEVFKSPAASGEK
# Chain of Thioredoxin reductase 1, cytoplasmic (Rattus norvegicus) (O89049 whole entry, looked up): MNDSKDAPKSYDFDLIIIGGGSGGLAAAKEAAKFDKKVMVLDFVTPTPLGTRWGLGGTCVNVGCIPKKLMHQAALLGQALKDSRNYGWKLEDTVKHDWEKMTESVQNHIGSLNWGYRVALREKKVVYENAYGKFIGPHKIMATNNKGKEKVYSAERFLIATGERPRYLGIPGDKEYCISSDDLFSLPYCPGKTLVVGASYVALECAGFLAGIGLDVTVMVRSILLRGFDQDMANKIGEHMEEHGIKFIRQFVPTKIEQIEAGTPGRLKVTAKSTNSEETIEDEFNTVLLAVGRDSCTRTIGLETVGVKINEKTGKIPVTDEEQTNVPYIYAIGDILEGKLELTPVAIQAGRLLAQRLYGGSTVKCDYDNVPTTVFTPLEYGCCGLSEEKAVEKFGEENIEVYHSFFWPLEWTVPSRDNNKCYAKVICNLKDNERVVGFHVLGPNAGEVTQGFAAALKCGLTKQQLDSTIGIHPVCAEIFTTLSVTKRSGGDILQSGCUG
# Chain of D(1A) dopamine receptor (Homo sapiens) (P21728 whole entry, looked up): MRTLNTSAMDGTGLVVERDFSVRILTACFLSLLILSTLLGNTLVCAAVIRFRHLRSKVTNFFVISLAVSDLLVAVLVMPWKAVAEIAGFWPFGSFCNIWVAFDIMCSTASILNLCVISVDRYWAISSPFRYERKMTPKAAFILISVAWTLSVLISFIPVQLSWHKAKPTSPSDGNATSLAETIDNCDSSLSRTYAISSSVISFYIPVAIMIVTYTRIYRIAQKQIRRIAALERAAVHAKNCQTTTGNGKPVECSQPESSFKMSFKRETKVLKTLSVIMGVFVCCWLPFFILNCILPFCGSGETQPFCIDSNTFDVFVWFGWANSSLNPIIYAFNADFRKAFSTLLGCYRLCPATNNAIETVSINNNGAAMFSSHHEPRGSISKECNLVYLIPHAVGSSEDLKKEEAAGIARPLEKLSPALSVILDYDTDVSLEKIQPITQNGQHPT
# Chain of Chromobox protein homolog 1 (Homo sapiens) (P83916 whole entry, looked up): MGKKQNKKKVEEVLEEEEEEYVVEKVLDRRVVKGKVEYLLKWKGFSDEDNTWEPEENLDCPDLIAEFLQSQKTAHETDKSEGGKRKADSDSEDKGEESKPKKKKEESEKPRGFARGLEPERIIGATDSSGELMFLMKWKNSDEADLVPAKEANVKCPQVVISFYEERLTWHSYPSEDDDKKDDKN
Compound,outcome [1],Potency [2],Potency [3],Potency [4],outcome [5],Potency [6],Potency [7],Potency [8],Potency [9],outcome [10],Potency [11],Potency [12],Potency [13],Potency [14],outcome [15],Potency [16],activation [17] [%],outcome [18]
N[C@H]1CONC1=O,inactive,inactive,inactive,inactive,inactive,inactive,inactive,inactive,inactive,inactive,inactive,inactive,inactive,inactive,,,,
CC(N)=NCCCC[C@@H](N)C(=O)O,inactive,inactive,inactive,inactive,inactive,inactive,inactive,inactive,inactive,inactive,inactive,inactive,inactive,inactive,inactive,inactive,1.31,
O=C1OC(=O)C2C3CCC(O3)C12 (stereo not drawn),inactive,inactive,inactive,inactive,inactive,inactive,inactive,inactive,inactive,inactive,,inactive,inactive,inactive,inactive,,,inactive
CC(=O)NNC(=O)N1Cc2ccccc2Oc2ccc(Cl)cc21,inactive,inactive,inactive,inactive,inactive,inactive,inactive,inactive,inactive,inactive,inactive,inactive,inactive,inactive,inactive,inactive,0.562,inactive
N=S(=O)(O)Cc1noc2ccccc12,inactive,inactive,inactive,inactive,inactive,inactive,inactive,inactive,inactive,inactive,inactive,inactive,inactive,inactive,,inactive,,inactive
N=C(N)c1ccccc1,inactive,inactive,inactive,inactive,inactive,inactive,inactive,inactive,inactive,inactive,inactive,inactive,inactive,inactive,inactive,inactive,1.19,inactive
Cc1ccc2c(c1)C(N1CCN(C)CC1)=Nc1cccnc1N2,inactive,inactive,inactive,inactive,inactive,inactive,inactive,inactive,,inactive,inactive,inactive,4470 nM (active),,inactive,inactive,-0.312,inactive
C#CCn1c(=O)c2c(ncn2C)n(C)c1=O,inactive,inactive,inactive,inactive,inactive,inactive,inactive,inactive,inactive,inactive,inactive,inactive,,inactive,inactive,inactive,,inactive
NC/C=C\C(=O)O,inactive,inactive,inactive,inactive,inactive,inactive,inactive,,inactive,inactive,,inactive,,inactive,inactive,,0.75,inactive
O[Si](CCCN1CCCCC1)(c1ccc(F)cc1)C1CCCCC1 (stereo not drawn),inactive,inactive,117 nM (active),117 nM (active),inactive,inactive,inactive,,inactive,,,inactive,inactive,,,inactive,5.12,inactive
CC1CCN=C(N)S1 (stereo not drawn),inactive,inactive,inactive,inactive,inactive,inactive,inactive,inactive,inactive,inactive,,,inactive,inactive,inactive,inactive,-2.88,inactive
COc1ccc(CCN(C)CCc2ccc(OC)c(OC)c2)cc1OC,inactive,inactive,inactive,inactive,inactive,inactive,inactive,inactive,inactive,inactive,,inactive,inactive,inactive,inactive,inactive,-4.19,inactive
CC(C)Cn1c(=O)n(C)c(=O)c2[nH]cnc21,inactive,inactive,inactive,inactive,inactive,inactive,inactive,inactive,inactive,inactive,,inactive,,inactive,inactive,inactive,0.875,inactive
NC(N)=N[C@@H](CCC(=O)O)C(=O)O,inactive,inactive,inactive,inactive,inactive,inactive,inactive,,inactive,inactive,inactive,inactive,inactive,inactive,,inactive,0.0625,inactive
Cn1c(=O)c2[nH]c(-c3ccc(S(=O)(=O)O)cc3)nc2n(C)c1=O,inactive,inactive,inactive,inactive,inactive,inactive,inactive,inactive,inactive,inactive,,,inactive,inactive,inactive,inactive,0.938,inactive
NC1(C(=O)O)CCCCC1,inactive,inactive,inactive,inactive,inactive,inactive,inactive,inactive,,inactive,inactive,inactive,,inactive,inactive,inactive,,inactive

# Source: PubChem BioAssay (NCATS)
